# Assay outcomes (PubChem)
# Compounds with a hit are over-represented: about 7.8% of the library has one in this group of screens.
# MITF inhib = blocks MITF activity; TRPM1 promoter luciferase, luminescence, 24 h; inhibition, % (no concentration beside the values); 37,000 tested, 0.28% active; AID 2240; in the data active = inhibition above about 85%; inconclusive = no clear call, values can overlap the other calls; inactive = below about 68%;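 note: human melanocyte line stably carrying TRPM1 promoter luciferase reporter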
# Shh pathway inh = Sonic Hedgehog pathway inhibition. Shh-LIGHT2 Gli-luciferase reporter, 30 h. inhibition, % (concentration not given with the values). 22,000 tested, 2.1% active. AID 2313;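 active = mean inhibition across valid replicates above about 65%, limit read from the data; inconclusive = mean under the limit, yet half or more replicates past it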;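 note: pathway switched on by Shh-conditioned medium diluted 1 in 25 in low serum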
# NOMO-1 viab = STK33 inhibitor candidate reducing NOMO-1 cell viability. NOMO-1 AML viability, CellTiter-Glo luminescence, 72 h. inhibition, % (test concentration not listed). 37,000 tested, 7.5% active. AID 2330; in the data active = inhibition above about 80%; inconclusive = no clear call, values can overlap the other calls
# Numbers without * were called inactive; u = inconclusive; x = no result shown.
SMILES,MITF inhib,Shh pathway inh,NOMO-1 viab
Cc1cc(C(=O)Nc2cccc3c2O[C@H](CN(C)Cc2ccc4c(c2)OCO4)[C@@H](C)CN([C@H](C)CO)C3=O)n(C)n1,-12.8,u,28.3
C[C@@H]1CN([C@H](C)CO)C(=O)c2cccc(NC(=O)Nc3ccccc3)c2O[C@H]1CN(C)Cc1ccc(C(F)(F)F)cc1,46.1,-6.7,91.3*
O=C(O)CCC(=O)Nc1ccc2c(c1)C(=O)NC2=O,7.4,x,31.6
C[C@H](CO)N1C[C@H](C)[C@H](CN(C)S(=O)(=O)c2ccc(Cl)cc2)Oc2ccc(NC(=O)Nc3ccccc3)cc2C1=O,-23.7,12.9,21.3
CNC[C@H]1Oc2ccc(NC(=O)Nc3ccc4c(c3)OCO4)cc2C(=O)N([C@H](C)CO)C[C@H]1C,1.5,-27.4,10.3
O=C(Oc1ccccc1OC(=O)c1ccccc1)c1ccccc1,10.8,0.3,114.5*
COc1ccc(CN(C)C[C@@H]2Oc3ccc(NC(=O)Nc4ccc(C(F)(F)F)cc4)cc3CC(=O)N([C@H](C)CO)C[C@@H]2C)cc1,32.0,x,118.3*
CSC1=N/C(=C\c2ccc(Br)cc2)C(=O)S1,2.7,4.7,130.6*
C[C@@H]1CCCCO[C@@H](CN(C)Cc2ccc(C(F)(F)F)cc2)[C@@H](C)CN([C@H](C)CO)C(=O)c2cc(NS(=O)(=O)c3ccc(Cl)cc3)ccc2O1,47.8,-0.6,111.0*
COc1ccc(NC(=O)Nc2cccc3c2O[C@H](CN(C)C(=O)Nc2ccc(C(F)(F)F)cc2)[C@H](C)CN([C@@H](C)CO)C3=O)cc1,1.0,2.9,10.5
COc1ccc2c(c1OC)CN(C)CCc1cc3c(cc1C(=O)C2)OCO3,5.7,5.2,5.9
COc1ccc(S(=O)(=O)N(C)C[C@H]2Oc3ccc(NC(=O)Cc4ccccc4)cc3CC(=O)N([C@H](C)CO)C[C@H]2C)cc1,5.7,-72.2,4.1
C[C@@H]1CN([C@H](C)CO)C(=O)c2cccc(NC(=O)NC3CCCCC3)c2O[C@H]1CN(C)Cc1ccccc1,54.4,21.0,114.6*
COc1ccc(S(=O)(=O)N(C)C[C@H]2Oc3ccc(NC(=O)CCN4CCOCC4)cc3C(=O)N([C@H](C)CO)C[C@H]2C)cc1,0.6,-12.3,14.6
O=c1oc(-c2ccccn2)nc2ccccc12,-1.1,3.6,0.0
C[C@H](CO)N1C[C@H](C)[C@H](CN(C)S(=O)(=O)c2ccc(Cl)cc2)Oc2ccc(NC(=O)Nc3ccc4c(c3)OCO4)cc2CC1=O,27.4,43.2,125.7*
CC(C)(C)c1ccc(OCC(=O)Nc2cccc3ncccc23)cc1,-37.2,x,16.6
COc1cccc2c1C(=O)c1c(O)c3c(c(O)c1C2=O)C[C@@](O)(C(C)=O)C[C@@H]3O[C@H]1C[C@H](N)[C@H](O)[C@H](C)O1,74.1,98.6*,120.6*
COc1ccc(NC(=O)CNS(=O)(=O)c2ccccc2)cc1Cl,-16.6,x,-2.7
C[C@@H]1O[C@@H](O[C@H]2[C@H](O)[C@@H](O[C@@H]3O[C@H](CO)[C@@H](O)[C@H](O[C@@H]4O[C@H](CO)[C@@H](O)[C@H](O)[C@H]4O)[C@H]3O)[C@H](O[C@H]3CC[C@@]4(C)C(=CC[C@@H]5C4CC[C@@]4(C)C5C[C@@H]5O[C@]6(CC[C@@](C)(CO[C@@H]7O[C@H](CO)[C@@H](O)[C@H](O)[C@H]7O)O6)[C@@H](C)[C@@H]54)C3)O[C@@H]2CO)[C@H](O)[C@H](O)[C@H]1O (some centres not stated),6.0,69.6*,120.3*
O=C(Nc1cccc2ccccc12)C12CC3CC(CC(C3)C1)C2,-13.0,-42.5,24.0
CCOC(=O)c1ccc(NC(=O)CN2C(=O)c3ccccc3S2(=O)=O)cc1,-16.9,x,4.9
COc1ccc(S(=O)(=O)N(C)C[C@@H]2Oc3ccc(NS(=O)(=O)c4cn(C)cn4)cc3C(=O)N([C@H](C)CO)C[C@@H]2C)cc1,2.6,2.4,28.4
C[C@H]1CN([C@@H](C)CO)C(=O)c2cccc(NC(=O)Nc3ccccc3)c2O[C@@H]1CN(C)Cc1ccc(C(=O)Nc2ccccc2N)cc1,-0.7,x,127.1*
COc1ccc(NC(=O)C(C)N(c2ccc(C)cc2)S(C)(=O)=O)c(OC)c1 (configuration not stated),-12.6,x,6.8
SMILES,MITF inhib,Shh pathway inh,NOMO-1 viab
Cc1[nH]c2ccccc2c1C(=O)CSc1nc2sc3c(c2c(=O)n1-c1ccccc1)CCC3,-8.3,x,13.5
Cc1cc2ccccc2n2c(SCC(N)=O)nnc12,-9.8,x,21.4
COc1ccc(NC(=O)Nc2ccc3c(c2)CC(=O)N([C@@H](C)CO)C[C@H](C)[C@@H](CN(C)Cc2ccc(C(F)(F)F)cc2)O3)cc1,11.5,x,50.7
CCCC(NS(=O)(=O)c1ccc(C)cc1)C(=O)O (configuration not stated),-12.5,x,-0.4
Cc1ccc(C)c(NC(=O)CN(c2ccc(Oc3ccccc3)cc2)S(C)(=O)=O)c1,9.2,x,13.2
C[C@H](CO)N1C[C@H](C)[C@@H](CN(C)Cc2ccc(C(=O)Nc3ccccc3N)cc2)Oc2c(NC(=O)Nc3ccccc3)cccc2C1=O,2.4,x,127.4*
C[C@@H]1CN([C@H](C)CO)C(=O)c2cccc(NC(=O)Nc3ccc4c(c3)OCO4)c2O[C@@H]1CN(C)Cc1ccc(Cl)c(Cl)c1,-16.3,11.2,54.3
COc1ccc(CN(C)C[C@H]2Oc3ccc(NC(=O)Nc4ccc(C(F)(F)F)cc4)cc3CC(=O)N([C@@H](C)CO)C[C@H]2C)cc1,19.2,x,124.0*
COc1ccc(S(=O)(=O)Nc2ccc3c(c2)C(=O)N([C@H](C)CO)C[C@@H](C)[C@@H](CN(C)Cc2ccc(C(=O)Nc4ccccc4N)cc2)O3)cc1,21.0,x,108.4*
CC(C)NC(=O)N(C)C[C@H]1OCCCC[C@@H](C)Oc2ccc(NS(=O)(=O)c3cn(C)cn3)cc2C(=O)N([C@H](C)CO)C[C@@H]1C,-3.1,71.8*,-2.0
Cc1cc(C)c(NC(=O)C(CCS(C)(=O)=O)N2C(=O)c3ccc(Br)cc3C2=O)c(C)c1 (configuration not stated),-4.2,x,-6.7
C[C@H](CO)N1C[C@H](C)[C@@H](CN(C)Cc2ccc3c(c2)OCO3)Oc2ccc(NC(=O)C3CCCCC3)cc2C1=O,-5.7,x,21.8
Cn1c(SCc2ccc([N+](=O)[O-])cc2)nnc1-c1ccccn1,-0.7,x,-24.5
C[C@H](CO)N1C[C@H](C)[C@H](CN(C)C(=O)Nc2ccc3c(c2)OCO3)Oc2c(NS(=O)(=O)c3cn(C)cn3)cccc2C1=O,-0.5,-21.1,12.6
c1ccc2[nH]c(SCCSc3nc4ccccc4[nH]3)nc2c1,43.2,x,83.3*
C=C(C)C(=O)OC1CC(CO)CCC/C(CO)=C\C2OC(=O)C(=C)C21 (configuration not stated),x,70.9*,x
COc1ccc(S(=O)(=O)Nc2ccc3c(c2)C(=O)N([C@@H](C)CO)C[C@@H](C)[C@@H](CN(C)Cc2ccc(C(=O)Nc4ccccc4N)cc2)O3)cc1,17.4,x,109.7*
Cc1ccc(S(=O)(=O)Nc2cccc3c2O[C@@H](CN(C)CC2CCCCC2)[C@@H](C)CN([C@H](C)CO)C3=O)cc1,0.4,87.7*,51.4
CC[C@H](CO)Nc1nc(NCc2ccccc2)c2ncn(C(C)C)c2n1,41.9,51.7,u
C[N+]1(C)C2CC[C@H]1CC(OC(=O)C(O)c1ccccc1)C2 (some centres not stated),-14.1,-8.2,-21.9
Cc1noc(C)c1NC(=O)Nc1ccc2c(c1)C(=O)N([C@@H](C)CO)C[C@H](C)[C@@H](CN(C)C(=O)Nc1ccc(F)cc1)O2,-0.9,2.8,10.0
Cc1ccc(-n2c(SCC(=O)NC3CCCCC3)nnc2-c2ccccc2)cc1,2.6,x,15.3
